# Measurements from the supplement of paper PMC12636033.
# ± gives the standard deviation of the averaged measurements. In all, about 33,000 sequences were measured (“E-score (rank enrichment, -0.5 to 0.5)”: median about -0.0028, highest 2% from about 0.23 on). The list comes from a sample in which the highest values are over-represented; it also holds similar and randomly drawn sequences.
# Tested on: 2Sb-muMax20 (muMax20 with two 1,3-bis(methyl)benzene Cys staples, A13C/A17C and Q88C/A92C, C-terminal Lys)
# Assay: PBM 8-mer E-score (E-score (rank enrichment, -0.5 to 0.5)); higher = stronger preferential binding
# Method: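 Protein binding microarray (universal PBM chip covering all 10-mers in fixed probe flanks) with chemically synthesized human Max(13-93) bHLH-LZ analogs (not full-length Max) bearing noncanonical residues (hArg, Tha, Aib, Nle at 65) and aromatic Cys staples. Read-out per 8-mer (and its reverse complement): E-score (rank-based enrichment, -0.5 to 0.5) and Z-score of median probe intensity.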
row,Sequence,PBM 8-mer E-score
1,CAATAGGG,0.0594 ± 0.051
2,ACTCGGAA,-0.104 ± 0.083
3,GTTAAGTA,0.0909 ± 0.029
4,ACCTTCCG,0.156 ± 0.054
5,CCCATCAC,0.249 ± 0.026
6,ACTGTTTC,0.0301 ± 0.064
7,CACAATAA,0.0489 ± 0.053
8,CACATGCG,0.124 ± 0.051
9,ATTGTCTC,-0.0946 ± 0.028
10,CCATAGTA,0.161 ± 0.049
11,AGCATAAG,0.0893 ± 0.055
12,CGTATTTA,0.2434 ± 0.0022
13,AAGGCACG,0.076 ± 0.023
14,CCGTATCG,-0.0355 ± 0.019
15,AGGACAGG,-0.1548 ± 0.00025
16,ATAAGTTA,0.241 ± 0.01
17,CAGTCTGG,-0.18 ± 0.038
18,CTTAGCTA,-0.0391 ± 0.023
19,AATATGAC,0.166 ± 0.012
20,CATGTTGC,0.0698 ± 0.024
21,AACGATTG,-0.048 ± 0.0011
22,ATTAACAA,0.154 ± 0.00047
23,CCCCCCCG,-0.2 ± 0.13
24,AGGCCACT,0.129 ± 0.0082
25,CCCCACCA,0.162 ± 0.035

row,Sequence,PBM 8-mer E-score
1,ACTAGTAA,0.231 ± 0.036
2,CTCCCCAC,0.292 ± 0.041
3,CCACGTCC,-0.141 ± 0.039
4,AGTGATTA,0.0652 ± 0.034
5,ATGGTAAC,0.184 ± 0.066
6,GATCGAGA,-0.0884 ± 0.04
7,ACTGGTGC,-0.0379 ± 0.026
8,CTACCCCC,-0.0941 ± 0.072
9,GGGGGATA,0.0584 ± 0.079
10,AAATTCCA,0.243 ± 0.0059
11,CAATCTAA,0.0541 ± 0.078
12,AGGCAGGC,-0.109 ± 0.057
13,AGGGGCCA,0.0356 ± 0.053
14,AGACTAGG,-0.0528 ± 0.031
15,GTACAAAA,0.27 ± 0.0082
16,TACCCCAA,0.29 ± 0.036
17,GGCCCATA,-0.0795 ± 0.036
18,ATGTGATG,0.108 ± 0.053
19,AAAGTGCA,0.0798 ± 0.0049
20,AGTAACCC,0.0955 ± 0.019
21,GTATATTA,0.188 ± 0.012
22,ATCTTAAT,0.232 ± 0.042
23,AGACAAAA,-0.00983 ± 0.042
24,CTCCCCTC,0.147 ± 0.072
25,ATTGTATG,0.172 ± 0.066

row,Sequence,PBM 8-mer E-score
1,ACACAACG,0.0437 ± 0.0021
2,GTCGCGAA,-0.208 ± 0.09
3,AATTAATA,0.217 ± 0.011
4,ATACGTGA,0.0108 ± 0.014
5,AATACAAT,0.105 ± 0.028
6,AAAAATAA,0.0834 ± 0.061
7,ACCTAGGA,0.0803 ± 0.054
8,CGCCCACC,0.312 ± 0.0061
9,AATAATGG,0.138 ± 0.0076
10,ATATGCCA,0.305 ± 0.06
11,CTCGGCGA,-0.0762 ± 0.055
12,AATATTTA,0.201 ± 0.0076
13,ATTTTAGA,0.0196 ± 0.021
14,CAAATACC,0.0305 ± 0.029
15,ACAAACTA,0.152 ± 0.048
16,GTGCCCGA,-0.169 ± 0.03
17,GACGTGCC,-0.174 ± 0.023
18,ACATAACA,0.107 ± 0.034
19,CCCTCCCA,0.325 ± 0.076
20,AGCACAGA,0.00824 ± 0.026
21,ATGTAACA,0.242 ± 0.031
22,ATCATGAA,0.1293 ± 0.00082
23,CGTGTGAA,-0.155 ± 0.051
24,AGCTACTA,0.0815 ± 0.033
25,AATTAAGT,0.24 ± 0.005

row,Sequence,PBM 8-mer E-score
1,ATACGTAT,0.407 ± 0.031
2,AACTTCAA,0.00863 ± 0.015
3,AACACGTA,0.112 ± 0.046
4,AATATACA,0.264 ± 0.02
5,ACGTGTTA,0.269 ± 0.0048
6,CGTTATAA,0.129 ± 0.021
7,ATGGGGAG,0.252 ± 0.011
8,CAACACCG,-0.202 ± 0.036
9,AGATCCCA,-0.0112 ± 0.031
10,ATGCGGGC,-0.00019 ± 0.029
11,CCACGCGA,0.0259 ± 0.0059
12,GACAGGGA,-0.156 ± 0.072
13,CGACTCAC,-0.236 ± 0.04
14,AAATAGTA,0.175 ± 0.0028
15,AAATAATG,0.2315 ± 0.002
16,CTTTTGTA,0.136 ± 0.035
17,ATTTTTAC,0.127 ± 0.05
18,ACCTTAAG,-0.0585 ± 0.037
19,AATTATTA,0.18 ± 0.032
20,AAACCCTG,0.029 ± 0.12
21,CTGACTTA,0.107 ± 0.048
22,CACCCCAC,0.319 ± 0.067
23,AACAATTA,0.2791 ± 0.0017
24,ATTTTAAA,0.126 ± 0.03
25,ATAGCAAA,0.1715 ± 0.0012

row,Sequence,PBM 8-mer E-score
1,AATTGAAC,-0.0329 ± 0.083
2,ATGTTAAC,0.306 ± 0.013
3,CAGCCCAA,0.0925 ± 0.0081
4,AGTATCCG,-0.139 ± 0.029
5,ATGCCGAC,-0.112 ± 0.0097
6,CATATATC,0.13 ± 0.055
7,CCCCAAAG,-0.0426 ± 0.063
8,ATCCCCTG,0.114 ± 0.01
9,CTGGGGTA,0.179 ± 0.0054
10,CAAGAAGA,0.0996 ± 0.012
11,GATTATTA,0.1 ± 0.071
12,GGGCCGGA,-0.178 ± 0.071
13,ATCCCCCA,-0.171 ± 0.032
14,GCCCGCCC,0.108 ± 0.057
15,AGATTATG,-0.0162 ± 0.068
16,AGTGGCTA,-0.0163 ± 0.084
17,CTTAATAC,0.244 ± 0.042
18,CATCATAA,0.142 ± 0.0093
19,AACCCATG,0.106 ± 0.067
20,ACATTATA,0.222 ± 0.013
21,TCACGTAA,-0.031 ± 0.021
22,GAGGCTCC,-0.117 ± 0.064
23,CCACCCTC,0.234 ± 0.036
24,ACTGGCGA,-0.0221 ± 0.033
25,ATCTCTGC,0.124 ± 0.041

row,Sequence,PBM 8-mer E-score
1,TACTAATA,0.112 ± 0.037
2,CCCCCAAA,-0.215 ± 0.027
3,CAGGTAGG,0.0772 ± 0.037
4,TACAAACA,-0.0196 ± 0.043
5,AGAAACAA,0.252 ± 0.0078
6,ATTTTACG,0.126 ± 0.054
7,ACATTGAT,0.105 ± 0.0059
8,CGCCCCAC,0.253 ± 0.11
9,CGAAGCAA,-0.0083 ± 0.02
10,AATTTGGA,0.0432 ± 0.015
11,CACATCGG,-0.0961 ± 0.052
12,ACGATCGC,0.0439 ± 0.021
13,AACCACGA,0.068 ± 0.082
14,AACGAGAT,-0.0543 ± 0.025
15,ATGTGTAC,0.107 ± 0.014
16,ACCTGATC,-0.0825 ± 0.031
17,AGGTCAGG,-0.187 ± 0.011
18,ATCTGTCA,0.236 ± 0.0051
19,GGAATGCC,-0.081 ± 0.011
20,GCCAGTGA,0.0103 ± 0.058
21,ACCAGGGT,-0.196 ± 0.08
22,AGCAGTTC,0.00143 ± 0.078
23,CGACGATA,-0.0378 ± 0.027
24,CAGTTGAA,0.0124 ± 0.054
25,GATGATCC,-0.0779 ± 0.039

row,Sequence,PBM 8-mer E-score
1,AACAAAAT,0.275 ± 0.042
2,ACTAATAC,0.188 ± 0.061
3,CTCCCACC,0.27 ± 0.025
4,ATGAAATA,0.169 ± 0.024
5,AATTTTCC,0.085 ± 0.0046
6,ATTACAGA,-0.121 ± 0.03
7,CCTTATTC,-0.00564 ± 0.062
8,GAAATCAC,0.0559 ± 0.039
9,ACCGGGCA,-0.237 ± 0.053
10,ACCCCTCC,0.258 ± 0.052
11,CCATTTTA,0.0822 ± 0.0077
12,AAGGCCCC,0.068 ± 0.039
13,ATATACTA,0.2955 ± 0.0011
14,CGCCGGAG,-0.226 ± 0.023
15,CACGTGAC,0.386 ± 0.011
16,CCATCGCG,0.124 ± 0.044
17,CAGTATAC,0.0863 ± 0.1
18,GCCCACCA,0.12 ± 0.024
19,AAGCGCTC,-0.108 ± 0.037
20,CATGTGCC,0.161 ± 0.0077
21,ACCGGCGT,-0.189 ± 0.05
22,ATAATCAG,0.198 ± 0.028
23,GGAAATTA,0.304 ± 0.016
